# Hits are enriched below; roughly 1.8% of the tested compounds scored in any of these assays.
# LGR2 antag = Drosophila LGR2 receptor signaling inhibition | HEK293 LGR2, CRE-luciferase, bursicon-stimulated, 4 h | inhibition, % at 9.99 µM | hit rate 0.35% among 380,000 | AID 720647;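 active = drop in luminescence signal, shown as inhibition above about 50% in the replicate tests, limit read from the data, passing the limit was not always enough; inconclusive = probably only some replicates passing the limit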;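 also: agonist challenge used bursicon conditioned medium at about half maximal strength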
# CFTR F508del cor = correctors of CFTR F508del function in bronchial epithelial cells; CFBE cells, YFP halide quenching; stimulated with forskolin plus potentiator P3; % fluorescence drop versus neutral controls; activity (quench increase), % at 7.58 µM; hit rate 0.36% among 350,000;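 active = mean added fluorescence quench of at least 8% versus neutral control, with both replicates also reaching 8%; inconclusive = only one of the mean or replicate conditions met; inactive = mean below 8% and not both replicates reaching 8%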;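 also: cells transiently co-express mutant CFTR-F508del with the halide-sensitive YFP; corrector assay measuring rescue of mutant channel to the surface after 24 h compound exposure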
# EWS-Fli block = EWS/Fli transcriptional activity inhibition. hit rate 0.67% among 350,000. A673 NR0B1-luciferase reporter, viability-normalised. inhibition, % at 12.6 µM;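 active = mean inhibition of at least 50% after viability correction, with every replicate also passing that limit; inconclusive = mean reaches 50% but only one of two replicates passes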;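 also: firefly luciferase signal divided by Alamar Blue viability fluorescence both relative to DMSO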
# PAX8 reporter = PAX8 transcriptional activity inhibition; inhibition, % at 12.6 µM; RMG-I TPO-luciferase reporter, SteadyGlo, 24 h; hit rate 1.2% among 360,000;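 active = mean replicate inhibition at least 60% with every replicate also reaching 60%; inconclusive = only one of the two criteria is met; inactive = mean below 60% and not all replicates reaching 60%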;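 also: luciferase light reporting Pax8 driven TPO promoter activity; plate controls were median of neutral control wells for no effect and mitoxantrone controls for full effect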
# * hit, by the source's call; ? = inconclusive; / = no result given.
SMILES,LGR2 antag,CFTR F508del cor,EWS-Fli block,PAX8 reporter
C=C1CC2(OC1=O)c1ccccc1CCc1ccccc12,75.9*,-7.4,52.2*,71.3*
COc1ccc(C(=O)N/N=C(\c2ccccc2)c2ccccn2)cc1,/,/,-0.6,57.1
Cc1ccccc1Nc1c(-c2ccccn2)nc2ccccn12,49.8,3.2,51.6*,30.2
Cc1ccc(-c2cc3c(N=O)c4ccccc4c-3n[nH]2)cc1,94.5*,0.2,79.8*,-78.9
O=C(C[C@@H]1C[C@@H]2c3cc(NS(=O)(=O)c4ccc(F)cc4)ccc3O[C@@H]2[C@@H](CO)O1)NCc1ccc(-c2ccccc2)cc1,/,-0.8,18.2,87.4*
Cn1nnnc1Sc1ncnc2scc(-c3cccc(Br)c3)c12,4.3,-3.1,?,90.7*
COc1ccc(-c2nc3c(c(SCC(=O)Nc4cccc(O)c4)n2)Cc2c(CO)cnc(C)c2O3)cc1,15.7,2.7,/,88.2*
COC(=O)N/N=C/c1cccs1,9.6,0.0,2.8,-14.4
Cc1ccc(-n2c(-c3ccccc3)c[n+]3c2CCc2ccccc2-3)c(C)c1,39.3,0.0,34.8,90.9*
CN(C)c1cc[n+](CC(=O)Nc2ccc(Oc3ccccc3)cc2)cc1,7.8,5.3,17.7,88.6*
CCOc1ccc(/C=C2/SC(=S)N(C(C(=O)O)c3ccccc3)C2=O)cc1OCC (configuration not stated),-12.3,/,-1.3,-16.4
O=C(C[C@@H]1C[C@@H]2c3cc(NS(=O)(=O)c4ccc(F)cc4)ccc3O[C@@H]2[C@H](CO)O1)NCc1ccc(Cl)cc1,-4.0,-0.1,7.2,3.3
CC(C)(C)c1ccc(C(=O)O/N=C(\N)c2ccccn2)cc1,101.8*,0.8,74.9*,69.5*
COC(=O)[C@]1(CC(C)C)N[C@H](c2ccc(-c3ccc(Cl)c(Cl)c3)cc2)[C@@H]2C(=O)N(C)C(=O)[C@@H]21,-8.3,-0.4,7.3,9.4
O=C(Cc1ccccc1)N[C@@H]1C=C[C@H](CC(=O)N2CCOCC2)O[C@H]1CO,9.9,1.9,3.3,-26.0
C[C@@H]1CCCCO[C@H](CN(C)S(=O)(=O)c2ccc(F)cc2)[C@H](C)CN([C@H](C)CO)C(=O)c2cc(NS(=O)(=O)c3ccc(Cl)cc3)ccc2O1,7.6,0.3,6.0,45.0
CCC(=O)N1[C@@H]2CN(C(=O)NC(C)C)c3ccccc3[C@@H]2[C@@H]1CO,5.4,-0.5,-3.2,-1.7
Cc1ccc(S(=O)(=O)Nc2ccc3c(c2)CC(=O)N([C@@H](C)CO)C[C@H](C)[C@H](CN(C)Cc2ccc(Cl)c(Cl)c2)O3)cc1,30.1,7.6,69.4*,5.6
CCC(C(=O)Nc1cc(C(=O)Nc2cc(C)ccn2)ccc1Cl)c1ccccc1 (configuration not stated),-9.6,0.3,-4.5,69.4*
CO[C@@H]1CN(C)C(=O)c2cc(NC(=O)NC(C)C)ccc2OC[C@@H](C)N(CC2CC2)C[C@H]1C,-7.3,3.9,8.2,7.7
O=C(NCc1ccccc1)c1c[nH]c2ccc(F)cc2c1=O,-6.1,2.9,-15.4,26.0
Cc1c(NS(=O)(=O)c2ccc3nc(COc4ccccc4Cl)[nH]c3c2)c(=O)n(-c2ccccc2)n1C,-14.8,1.7,-7.3,23.7
O=C(NC1CC2CCCC(C1)N2C(=O)Nc1ccc(Cl)c(C(F)(F)F)c1)C1CC1 (configuration not stated),/,/,/,8.5
COc1ccc(NC(=O)Nc2ccc3c(c2)C(=O)N([C@@H](C)CO)C[C@@H](C)[C@H](CN(C)Cc2ccc(C(F)(F)F)cc2)OCCCC[C@@H](C)O3)cc1,4.7,-2.7,-0.2,64.2*
O=C(C[C@@H]1C[C@H]2c3cc(NC(=O)Nc4ccc(C(F)(F)F)cc4)ccc3O[C@H]2[C@@H](CO)O1)NC1CCCCC1,-1.8,0.4,-10.4,-11.8
SMILES,LGR2 antag,CFTR F508del cor,EWS-Fli block,PAX8 reporter
CCOC(=O)C(=Cc1ccc(-n2cncn2)cc1)C(=O)OCC,65.0*,2.6,17.1,12.8
CCCNC(=O)N(C)C[C@H]1N[C@@H](CO)[C@@H]1c1ccc(C2=CCCCC2)cc1,3.3,-5.0,44.8,102.9*
C[C@@H]1CN([C@H](C)CO)C(=O)c2c(c3ccccc3n2C)-c2ccccc2CO[C@H]1CN(C)C(=O)Nc1cccc(C(F)(F)F)c1,28.8,-0.5,8.3,78.9*
CC(C)CC1NC(=S)N(Cc2ccccc2)C1=O (configuration not stated),12.4,-2.8,14.8,90.1*
C[C@H](CO)N1C[C@H](C)[C@H](CN(C)S(=O)(=O)c2cccs2)OCCCC[C@H](C)Oc2ccc(NS(=O)(=O)c3ccc(Cl)cc3)cc2C1=O,13.7,-0.9,5.6,?
C[C@@H]1CCCCO[C@@H](CN(C)Cc2ccc3c(c2)OCO3)[C@@H](C)CN([C@H](C)CO)C(=O)c2cc(NC(=O)Nc3cccc4ccccc34)ccc2O1,-1.1,-1.9,2.4,-5.2
C[C@@H]1CCCCO[C@H](CN(C)Cc2ccc3c(c2)OCO3)[C@@H](C)CN([C@@H](C)CO)C(=O)c2cc(NC(=O)Nc3cccc4ccccc34)ccc2O1,-10.1,-1.9,64.0*,39.5
CCC(=O)N(CCC1(c2ccccc2OC)CCOC(C(C)C)C1)Cc1ccco1 (configuration not stated),15.1,0.5,13.5,-30.1
COc1cc2c(cc1OC)CN(C(=O)NS(=O)(=O)c1ccc(C)cc1)CC2,/,/,/,37.9
CCCCn1c(N)c(N(CC(C)C)C(=O)CN(C)S(=O)(=O)c2ccc(NC(C)=O)cc2)c(=O)[nH]c1=O,-2.2,2.9,-6.6,5.4
O[Si](CCCN1CCCCC1)(c1ccc(F)cc1)C1CCCCC1 (configuration not stated),/,8.8*,12.6,-2.7
COc1ccc(C2=Nn3c(nnc3C3CCCCC3)SC2)cc1OC,/,/,/,8.0
COc1ccc(S(=O)(=O)Nc2ccc3c(c2)CC(=O)N([C@@H](C)CO)C[C@@H](C)[C@H](CN(C)Cc2ccc(-c4ccccc4)cc2)O3)cc1,21.3,3.5,-8.8,95.2*
CNC[C@@H]1Oc2ccc(NC(=O)NC(C)C)cc2CC(=O)N([C@@H](C)CO)C[C@@H]1C,-18.9,-2.2,-0.6,92.3*
COc1ccc(NC(=O)Nc2ccc3c(c2)[C@@H]2C[C@H](CC(=O)N4CCc5ccccc5C4)O[C@@H](CO)[C@@H]2O3)cc1,1.3,2.7,-2.2,-20.6
COc1ccc(C(=O)/C=C/c2ccc(N(C)C)cc2)c(OC)c1,-29.3,18.4*,39.6,22.5
